Screens from PubChem BioAssay.
Shown are actives, neighbours in structure and some others; about 0.93% of the full set was active somewhere.
IL1B NFkB inh: inhibitors of IL-1B driven NFkB p65 nuclear import, primary screen, imaging, HUVEC, IL-1B stimulus, high-content imaging. HUVEC IL-1B NFkB p65 nuclear translocation imaging. inhibition, % at 2 µM. 0.43% of 94,000 active. AID 796, 2007;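 active = inhibition above about 30% together with a positive call from visual inspection of the well image, limit read from the data; inconclusive = inhibition above a set limit but visual check negative; inactive = inhibition not above a set limit, visual check negative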;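 also: nuclear over cytoplasmic p65 intensity ratio measured by imaging; 0% = IL-1B stimulated DMSO wells and 100% = unstimulated DMSO wells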
Phagocyt inh: inhibitors of macrophage phagocytosis, primary screen, imaging, J774A.1 cells, IgG beads; J774A.1 macrophage IgG-bead phagocytosis; inhibition, % at 5 µM; 0.07% of 110,000 active;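 active = inhibition above the mean of the plate negative controls plus 5 SD, cut at about 13% in these data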;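 also: phagocytic index as fraction of beads internalized from green versus red external bead signal; plate controls were DMSO negative control for no effect and cytochalasin-D positive control for full effect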
HUVEC tox TNFa: cytotoxicity in TNFa-stimulated HUVEC, primary screen, cytotoxicity control for VCAM1 expression modulator project, imaging, Hoechst nuclei count; 0.17% of 93,000 active; HUVEC TNFalpha-stimulated, Hoechst cell count; AID 848, 2007; cell count reduction, % at 2 µM;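 active = cell count reduction exceeding the screen mean by over 5 SD, scaled to untreated wells per plate, cut at about 78% in these data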;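 also: cells counted after 24 h of TNF alpha exposure following the 1 h pretreatment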
HUVEC tox IL1B: cytotoxicity in IL-1B stimulated HUVEC, primary screen, cytotoxicity control for IL-1B NFkB translocation project, imaging, Hoechst nuclear count, IL-1B stimulus; 0.41% of 94,000 active; HUVEC cell count loss; cell count reduction, % at 2 µM;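 active = cell count reduction more than 3 SD above the screen-wide mean, cut at about 70% in these data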;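 also: normalized per plate to untreated control cells as the no-loss baseline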
NFkB transloc pot: enhancers of NFkB p65 translocation in HUVEC – imaging, IL-1B stimulus, high-content imaging, primary screen. HUVEC IL-1B NFkB p65 nuclear translocation imaging. activation, % at 2 µM. 0.3% of 94,000 active;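 active = activation above 40%, about the mean plus 3 SD, also judged a hit on visual image review; inconclusive = activation above 40% but not a hit on visual review; inactive = activation not above 40% and no visual hit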;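 also: percent activation is computed from the nuclear over cytoplasmic p65 intensity ratio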
The depositor's hits bear a star; ? = inconclusive; . = no result given; + = active, no number; [ ] = another dose, or the depositor's remark.

SMILES | IL1B NFkB inh | Phagocyt inh | HUVEC tox TNFa | HUVEC tox IL1B | NFkB transloc pot
CC(=O)Nc1nnc(SCc2ccc(F)cc2)s1 | 6 | . | -8 | 80* | -6
CN(C1CCCCC1)S(=O)(=O)c1ccc(C(=O)N2CCN(c3nc4ccccc4s3)CC2)cc1 | . | -12 | . | . | .
COc1cc(OC)cc(-c2cc3nc(C)cc(N4CCN(C(=O)c5ccco5)CC4)n3n2)c1 | -42 | -1 | -19 | 2 | 43*
COc1ccc(C)cc1-n1nnnc1SCc1cn2ccsc2n1 | -13 | . | -20 | 6 | 13
Nc1nc(C(=O)N2CCOCC2)nn1S(=O)(=O)c1ccc(Cl)cc1 | -3 | 0 | 1 | 92* | 3
COc1ccc(N2C(=O)C3CCCN3C2c2ccccc2F)cc1 (stereo not given) | -51 | 0 | -23 | 0 | 51*
C=CCOc1ccc(/C(O)=C2\C(=O)C(=O)N(CCOC)C2c2cccnc2)cc1 (stereo not given) | -14 | -1 | -27 | -11 | 14
Cc1ccccc1Cn1nc(C)c(NC(=O)c2cc(-c3cccs3)on2)c1C | 3 | -2 | 80* | 3 | -3
O=C(NCC1OCCc2ccccc21)c1ccco1 (stereo not given) | -53 | 3 | 16 | -2 | 53*
Cc1ccc(C(=O)Oc2cc(-c3ccccc3)no2)cc1 | . | 0 | -6 | . | .
Cn1c(SCC(=O)Nc2ccc3c(c2)OCO3)nnc1-c1cnccn1 | 24 | 2 | -3 | 86* | -24
COc1ccc(Cl)cc1NC(=O)CC(C)=O | -4 | -3 | -3 | 7 | 4
C=CCc1cc(C=O)cc(OC)c1OCc1ccc(Cl)cc1 | 0 | -1 | -4 | 93* | 0
O=C(O)c1ccc(NCc2ccncc2)cc1 | -3 | -1 | 84* | 16 | 3
CCN(CC(=O)NCc1ccccn1)S(=O)(=O)c1ccc(Cl)cc1 | -2 | 3 | 79* | -7 | 2
C=CCc1cc(Cl)ccc1OCCN(C)C | -3 | 4 | -4 | 85* | 3
Cc1csc(NC(=O)c2ccco2)n1 | -44 | -1 | -10 | -24 | 44*
CCOC(=O)/C=C(\C)Sc1cc(=O)oc2ccccc12 | 13 | . | . | 19 | -13
O=C(COCC(=O)N/N=C/c1ccc(F)cc1)N/N=C/c1ccc(F)cc1 | . | -5 | . | . | .
C=CCc1cc(C=O)cc(OCC)c1OCc1ccc(Cl)cc1 | . | -2 | . | . | .
Cc1cc(-n2c(C)cc(C(=O)CN3C(=O)NC4(CCCC4)C3=O)c2C)no1 | -5 | -1 | -26 | 39 | 5
CN1CC=C2C(C#N)=C(N)C(C#N)(C#N)C(c3ccsc3)C2C1 (stereo not given) | -10 | -1 | -7 | 2 | 10
Cc1ccoc1C(=O)NCCNc1ccc(Cl)cc1[N+](=O)[O-] | . | 13 | . | . | .
O=C(Nc1ccc(F)cc1)c1cccc2c1C(=O)N(Cc1ccccn1)C2 | 10 | 0 | -3 | 94* | -10
COc1ccccc1N1CCN(C(=O)c2cc3n(n2)C(C(F)(F)F)CC(c2ccco2)N3)CC1 (stereo not given) | . | -2 | . | . | .
SMILES | IL1B NFkB inh | Phagocyt inh | HUVEC tox TNFa | HUVEC tox IL1B | NFkB transloc pot
CC(OC1=CC(=O)CCC1)C(=O)c1ccccc1 (stereo not given) | 4 | 187* | 7 | -13 | -4
CC(C(=O)Nc1ncn[nH]1)N1C(=O)c2ccccc2C1=O (stereo not given) | -23 | . | -18 | 83* | 23
O=C(O)CNC(=O)c1ccccc1NC(=O)c1ccco1 | -29 | 0 | -11 | -73 | 29
O=C(Nc1cccc(Cl)c1)ON=C1c2ccccc2-c2ccccc21 | 3 | 1 | -5 | 35 | -3
COc1ccc(OC)c(N(CC(=O)Nc2cccnc2)S(C)(=O)=O)c1 | -4 | 1 | -21 | 3 | 4
O=C(COC(=O)CCC(=O)c1cccs1)Nc1cccc(S(=O)(=O)N2CCOCC2)c1 | 6 | . | 4 | 1 | -5
CC1CCCCC1NC(=O)c1nn(C)c(=O)c2ccccc12 (stereo not given) | -78 | . | 6 | -9 | 78*
COC(=O)C(/C=N/OCc1ccc([N+](=O)[O-])cc1)NC(=O)c1ccccc1 (stereo not given) | -44 | -1 | 1 | -3 | 44*
CCOC(=O)c1c(C)n(C)c2ccc(OC)c(NC(=O)CN3CCN(C4CCCCC4)CC3)c12 | 25 | 2 | -19 | 87* | -25
COc1ccc(-c2cc(-c3n[nH]c(=S)n3-c3cc(OC)ccc3OC)[nH]n2)cc1 | . | -6 | . | . | .
CCC(C)NC(=O)CSc1nnc(-c2cc(-c3ccc(C)cc3)nc3ccccc23)n1N (stereo not given) | -73 | -1 | -17 | 0 | 73*
C=CCN(CC=C)CC(=O)Nc1ccc(S(N)(=O)=O)cc1 | 42* | . | -13 | 5 | -42
COc1ccccc1C(=O)Nc1nnn(C)n1 | 4 | -1 | 78* | 24 | -4
O=C(/C=C/c1ccc(S(=O)(=O)N2CCOCC2)cc1)NCc1ccccc1Cl | . | -1 | . | . | .
COC(=O)C1CCN(c2ccc(C(N)=O)cc2[N+](=O)[O-])CC1 | . | -17 | . | . | .
Cc1cc(N2CCOCC2)cc(C)[n+]1[O-] | -40 | -1 | -16 | -31 | 40*
c1ccc(CNc2ncnc3nc[nH]c23)cc1 | -5 | 0 | -10 | -1 | 5
CCOC(=O)N1CCC(N2C(=O)c3ccccc3C2Nc2cc(C(=O)OC)cc(C(=O)OC)c2)CC1 (stereo not given) | -42 | 0 | -5 | 10 | 42*
O=C(CCl)NC(=O)NC12CC3CC(CC(C3)C1)C2 | . | -4 | . | . | .
COc1cccc(N2C(=O)N(c3ccccc3Cl)C3CS(=O)(=O)CC32)c1 (stereo not given) | -14 | -2 | -11 | -115 | 14
CCC(C)NC(=O)CSc1nnc(-c2ccc(C(C)(C)C)cc2)n1C (stereo not given) | . | -1 | . | . | .
CN(C)S(=O)(=O)N1CCN(S(=O)(=O)N(C)C)CC1 | -14 | . | 15 | 3 | 14
Cc1nc2ccccc2n1CC(O)COCC1CC=CCC1 (stereo not given) | 14 | . | 96* | 30 | -14
N#Cc1ccc(CNc2cnccn2)cc1 | -1 | . | -25 | 94* | 1
Cc1ccc(C)c(C(=O)Cn2ncc(Cl)c(Cl)c2=O)c1 | 43* | -1 | -6 | 15 | -43
SMILES | IL1B NFkB inh | Phagocyt inh | HUVEC tox TNFa | HUVEC tox IL1B | NFkB transloc pot
Cn1ncc(Br)c1C(=O)Nc1ccc(F)cc1F | 98* | . | 12 | 88* | -98
O=S(=O)(/C=C/c1ccccc1)Oc1ccccc1 | -9 | 166* | -6 | -17 | 9
O=C(Nc1ccc2c(c1)OCO2)c1c(F)cccc1F | -23 | 4 | 1 | 6 | 23
CCOC(=O)CSc1nc(C)cc(C)c1C#N | 50* | -1 | -2 | -5 | -50
CCOc1ccc(/C=C/[N+](=O)[O-])c2ccccc12 | 61* | . | 8 | -54 | -61
Cc1cc2c3c(c1)C1(SCC(=O)N1c1ccc(F)cc1)C(=O)N3C(C)(C)CC2C (stereo not given) | 34* | -1 | 1 | -12 | -34
